# Screens from PubChem BioAssay.
# The entries come from a sample that favours hits as a whole.
# HT1080-NT tox = qHTS for induction of synthetic lethality in tumor cells producing 2HG: qHTS for the HT-1080-NT fibrosarcoma cell line | HT-1080-NT fibrosarcoma viability, CellTiter-Glo ATP luminescence, 48 h | Potency, µM (doses to about 46.1 µM), actives largely listed as cytotoxic | 360,000 compounds, 1.6% hits | AID 686970, 2013;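 note: NT is the 2HG producing partner of a matched IDH1 knockdown line; nearly all actives have a fitted effect of over 55% in size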
#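 A 48-hour cytotoxicity screen used HT-1080-NT cells plated 2 hours before compound delivery. ATP-based CellTiter-Glo luminescence measured viability, normalized to DMSO and no-cell controls.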
# DT40 TDP1 CPT = qHTS for Inhibitors of human tyrosyl-DNA phosphodiesterase 1 (TDP1): qHTS in cells in presence of CPT; Potency, µM (doses to about 46.2 µM), most hits filed as inhibitors; chicken DT40 Tdp1-/-;hTDP1 cells + 20 nM CPT, ATP luminescence, 48 h; AID 686979, 2013; 420,000 compounds, 12% hits; note: nearly all actives have a fitted effect of over 55% in size
#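 Chicken DT40 Tdp1-/- cells complemented with human TDP1, 400 cells/well, exposed to compounds plus 20 nM camptothecin for at least 48 h at 37 C; viability read as ATP content by CellTiter-Glo luminescence.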
# HT1080 IDH1KD tx = qHTS for induction of synthetic lethality in tumor cells producing 2HG: qHTS for the HT-1080-IDH1KD cell line | HT-1080 IDH1 knockdown viability, ATP luminescence, 48 h | Potency, µM (top dose mostly 46.1 µM), actives largely listed as cytotoxic | 360,000 compounds, 2% hits | AID 686971, 2013
#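 % activity derives from luminescence (CellTiter-Glo), normalised to DMSO and no-cell wells. HT-1080-IDH1KD cells, 750/well, had 48 h compound exposure at 37 °C.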
# 12-LOX inh = Primary qHTS assay for inhibitors of human arachidonate 12S-lipoxygenase (ALOX12): Round 2. purified 12hLO, xylenol orange hydroperoxide absorbance. Potency, µM (highest dose often 108 µM), hits mostly inhibitors. 580,000 compounds, 1.1% hits. AID 1671190, 2021
# Target sequence (P18054 whole entry, looked up): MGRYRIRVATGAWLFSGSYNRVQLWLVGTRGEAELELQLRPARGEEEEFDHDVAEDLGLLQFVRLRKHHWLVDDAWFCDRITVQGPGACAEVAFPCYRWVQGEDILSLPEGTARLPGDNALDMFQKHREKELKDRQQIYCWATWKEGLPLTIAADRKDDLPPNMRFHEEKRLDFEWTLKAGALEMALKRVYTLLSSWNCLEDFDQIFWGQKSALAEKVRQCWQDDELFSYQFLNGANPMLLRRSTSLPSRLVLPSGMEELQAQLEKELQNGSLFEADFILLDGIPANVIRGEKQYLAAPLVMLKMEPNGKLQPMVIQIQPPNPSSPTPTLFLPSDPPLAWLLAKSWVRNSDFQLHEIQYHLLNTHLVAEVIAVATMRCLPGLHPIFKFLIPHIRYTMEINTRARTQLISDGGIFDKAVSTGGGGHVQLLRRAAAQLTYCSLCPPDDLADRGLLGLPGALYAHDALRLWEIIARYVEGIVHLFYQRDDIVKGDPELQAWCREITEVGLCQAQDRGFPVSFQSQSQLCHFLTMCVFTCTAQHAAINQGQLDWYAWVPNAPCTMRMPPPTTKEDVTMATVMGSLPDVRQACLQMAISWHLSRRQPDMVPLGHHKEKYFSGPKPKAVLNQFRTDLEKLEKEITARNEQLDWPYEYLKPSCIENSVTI
#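 Purified human 12hLO at 150 nM in 25 mM Hepes, 0.01% Triton X-100, pH 7.0, preincubated 15 min at room temperature with compound. Reaction started with 40 uM arachidonic acid, 30 min at room temperature. Hydroperoxide measured by Fe-xylenol orange, 573/405 nm absorbance ratio.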
# TDP1 cell noCPT = qHTS for Inhibitors of human tyrosyl-DNA phosphodiesterase 1 (TDP1): qHTS in cells in absence of CPT; 420,000 compounds, 15% hits; AID 686978, 2013; Potency, µM (series often up to 46.2 µM), usual class: inhibitors; DT40 Tdp1-/- hTDP1 cells, no CPT, ATP luminescence, 48 h; note: nearly all actives have a fitted effect of over 55% in size
#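 Luminescent ATP content (CellTiter-Glo) served as the growth readout. Knockout chicken DT40 cells expressing human TDP1 were exposed to compounds without camptothecin for a minimum 48 hr at 37 °C.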
# IL-1B inflam inh = qHTS for Inhibitors of Inflammasome Signaling: IL-1-beta AlphaLISA Primary Screen. THP-1 LPS/ATP IL-1B secretion, AlphaLISA, 16 h; hits give low values. activity change, % at 57.5 µM. 360,000 compounds, 4.7% hits; in the data active = activity change below about -50%; inconclusive = mostly about -30% to -49%
#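 THP-1 cells pretreated 1 hr with compounds (up to 57.5 uM final), then stimulated with LPS (250 ng/mL final) plus ATP (1.25 mM final); secreted IL-1B measured by AlphaLISA after 16 hr, decreased signal indicating inhibition.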
# A number is an active result; - = inactive; ? = inconclusive; . = no result given; [ ] = remark or other dose. Unless noted, calls come from the whole dose curve; as a rule, active = well fitted curve in the direction sought with a large enough effect; inconclusive = small, poorly fitted or top-dose-only effect, or another doubt; inactive = no such curve, though single readings can be large; an effect the other way counts as inactive or inconclusive.
SMILES,HT1080-NT tox,DT40 TDP1 CPT,HT1080 IDH1KD tx,12-LOX inh,TDP1 cell noCPT,IL-1B inflam inh
O=C(NC1CCCCCC1)c1nc(Cc2c[nH]c3ccccc23)no1,.,.,.,-,.,.
Cc1ccc(C)c(N2CCN(C(=O)Cn3nc(Cc4cccnc4)c4ccccc4c3=O)CC2)c1,.,?,.,-,23.1µM,.
COc1ccc(-c2nc(-c3ccccc3)c(-c3ccc(O)cc3)[nH]2)cc1,.,13µM,.,?,8.2µM,.
CCn1cc(S(=O)(=O)N2CC[C@H](c3nc(C)no3)[C@H](NC(=O)C3CC3)C2)cn1,.,.,.,-,.,.
O=C(c1ccc(C(F)(F)F)cc1)N1CCC2(CC1)CC(c1cccnc1)=NO2,.,.,.,-,.,.
O=c1[nH]nc(CNc2ccc(O)cc2)c2ccccc12,-,?,?,-,20.6µM,-101.4
CCNC(=O)CNc1nc(C(F)(F)F)nc2ccccc12,.,.,.,-,.,.
COc1cc(NC(=S)NC(=O)c2ccc(C(C)(C)C)cc2)ccc1NC(=O)c1cccs1,?,?,?,6.3µM,18µM,-
CC(C)(C)c1ccc(OCCC(=O)Nc2ccc(N3CCOCC3)cc2N2CCOCC2)cc1,?,16µM,?,-,16µM,-51
CCN(CC(=O)NC(N)=O)Cc1ccccc1C,.,.,.,-,.,.
CCOC(=O)C1(C)CCN1C(=O)c1ccccc1 (configuration not stated),-,-,-,-,-,-
COc1ccccc1C1CC(=O)Nc2cc(C)c(C)cc21 (configuration not stated),?,6.5µM,6.5µM,-,8.2µM,-
CC(C)Oc1cc(F)ccc1-c1cc(C(=O)NCCc2ccncc2)[nH]n1,-,18µM,-,-,?,-
Cn1c(SCc2ccc(F)cc2Cl)nc2ccccc2c1=O,-,?,-,-,15µM,-
CC(=O)c1cccc(NC(=O)C2CCCN2S(=O)(=O)c2ccccc2C(F)(F)F)c1 (configuration not stated),-,-,-,-,-,-
COc1ccc(NS(=O)(=O)c2ccc(NS(=O)(=O)c3ccc(SC)cc3)cc2)c(OC)c1,-,-,-,-,-,-
COc1ccc(N2CCN(CCCNC(=O)C3CCC(CNc4nc(=S)[nH]c5ccccc45)CC3)CC2)cc1 (configuration not stated),-,?,-,-,23.1µM,-
CC(=O)NC(C)(c1ccccc1)c1nc(-c2cccc(F)c2)cs1 (configuration not stated),-,29.1µM,-,-,?,.
C[C@H](CCC(=O)O)[C@H]1CCC2C3CC[C@@H]4C[C@H](O)CC[C@]4(C)C3CC[C@@]21C (some centres not stated),.,.,.,-,.,.
CN(Cc1ccccc1)C(=O)c1nc(-c2cccc3[nH]ccc23)no1,.,.,.,-,.,.
COc1ccccc1C(CCN(Cc1ccccc1)C(C)=O)c1ccco1 (configuration not stated),?,?,?,-,16.4µM,-
c1ccc(C2[C@H]3CN(Cc4cccnc4)[C@H](c4ccccc4)C34CC2(c2cccnc2)C4)cc1 (some centres not stated),?,?,?,-,?,-
CC1CCN(C(C)C(=O)Nc2ccc(S(=O)(=O)N3CCCC3)cc2)CC1 (configuration not stated),-,-,-,-,-,-
CC(C)Cc1ccc(C(C)C(=O)Nc2ccccc2O)cc1 (configuration not stated),3.7µM,8.2µM,23µM,?,8.2µM,-95
C/C(Cc1ccccc1)=N\NC(=O)c1ccc(C)cc1,.,.,.,-,.,.
SMILES,HT1080-NT tox,DT40 TDP1 CPT,HT1080 IDH1KD tx,12-LOX inh,TDP1 cell noCPT,IL-1B inflam inh
CC(C)c1nc(SCC(=O)Nc2cccc(C(F)(F)F)c2)c2c(=O)n(C)c(=O)n(C)c2n1,-,4.61µM,-,-,3.66µM,-
CC(C)(C)OC(=O)N1CCC(c2c(C(=O)N3CCC(c4ccccc4)C3)cnn2-c2ccc(Cl)cc2)CC1 (configuration not stated),.,13µM,.,-,16.4µM,.
Cc1ccc(F)cc1S(=O)(=O)NC(C)CN1CCOCC1 (configuration not stated),.,.,.,-,.,.
CCn1c(C)c(C)c2cc(C(=O)N3CCc4ccccc4C3)ccc21,?,?,16.4µM,-,14.6µM,-
CN1C(=O)CCC2(CNC(=O)c3cccs3)CCC=C12 (configuration not stated),.,.,.,-,.,.
Cc1cccc(-c2nnc(NC(=O)c3ccc(Cl)cc3)o2)c1,?,12µM,?,-,10µM,-
COc1ccc(-c2nc(N/N=C(\C)c3ccc(O)cc3)c3ccccc3n2)cc1,?,21µM,?,-,7.3µM,-
CC(=O)Nc1ccc(C2C(=O)c3ccccc3C2=O)cc1,-,-,-,?,?,-
Cc1c(NC(=O)C(C)OC(=O)c2ccc(F)cc2)c(=O)n(-c2ccccc2)n1C (configuration not stated),.,.,.,-,.,.
COC(=O)c1ccc(NC(=O)c2cccc(N3C(=O)C4C5C=CC(C6CC56)C4C3=O)c2)cc1 (configuration not stated),-,8.2µM,-,-,7.31µM,-
